# From PubChem BioAssay AID651812 (National Center for Advancing Translational Sciences (NCATS), 2012)
# Screen size: about 2,100 compounds; about 650 (31%) were called active. Inconclusive results (about 16%) are left out. Calls come from the whole dose curve; as a rule, active = well fitted inhibition curve with a large enough effect; inconclusive = small, poorly fitted or top-dose-only effect; inactive = flat fitted curve, though single readings scatter. The list shows a part of the results. Entries that show only a call come without a potency.
# Assay: qHTS for inhibitors of Vif-A3G interactions: Cherry picks; note: nearly all actives have a fitted effect of over 80% in size
# Conditions: HeLa A3G-eYFP + Vif (tagged APOBEC3G with the HIV-1 protein that degrades it), 24 h; Potency: eYFP fluorescence increase; series mostly up to 36.9 µM
# In short: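 Cherry-picked compounds tested at several concentrations on A3G-eYFP/Vif HeLa cells for 24 hours; loss of Vif-driven degradation read as eYFP fluorescence by cytometric plate imaging, 488 nm excitation, 500-530 nm emission.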
# Potency is the fitted concentration of half-maximal effect.
row,Compound,Potency
1,COc1ccc(NC(=O)C2(C)Cc3c(-c4ccc5c(c4)OCO5)ccnc3O2)cn1 (stereo not drawn),inactive
2,O=C(CCCCn1c(=O)c2ccccc2n(Cc2ccc(F)cc2)c1=O)NCc1ccco1,inactive
3,O=C1c2ccccc2-c2onc3c(N4CCN(C5CCCCC5)CC4)cc(NCCO)c1c23,4.61 µM (active)
4,Cc1ccc(-c2nc(C=Nc3ccc(O)cc3)c(O)o2)cc1,inactive
5,COCCN1C(=O)/C(=C/c2ccc(N3CCCC3)cc2)SC1=S,4.61 µM (active)
6,O=C1/C(=C/c2ccc(N3CCCC3)cc2)NC(=S)N1C1CC1,3.66 µM (active)
7,CCCC1=Nc2cc(C(=O)NCc3ccco3)ccc2Sc2ccccc21,inactive
8,Cc1cc(C)c[n+](-c2nc3ccccc3nc2[N-]S(=O)(=O)c2ccc(Br)s2)c1,18.4 µM (active)
9,CCC(=C/c1sc2ccc3ccccc3c2[n+]1C)/C=C1\Sc2ccc3ccccc3c2N1C,inactive
10,Cc1cc(N2CCCC2)ccc1/C=C1\NC(=S)N(C)C1=O,3.66 µM (active)
11,Cc1cc(N2CCN(C)CC2)ccc1NC(=O)c1c2c(nc3ccccc13)CCN(Cc1ccccc1)C2,inactive
12,CCOC(=O)C(C)Oc1cccc2c(=O)n(CC(=O)NCc3ccco3)ccc12 (stereo not drawn),inactive
13,O=C(c1ccc(CS(=O)c2ccccc2Cl)o1)N1CCN(c2ccccc2F)CC1 (stereo not drawn),inactive
14,CN1/C(=C\C=C(C#N)C#N)C(C)(C)c2ccccc21,20.6 µM (active)
15,Cc1oc(C)c2c(=O)ccc3c(c12)OC(N)=C(C#N)C3c1ccc(F)cc1 (stereo not drawn),inactive
16,O=C1OC(Nc2nc(-c3ccc(F)cc3)cs2)c2ccccc21 (stereo not drawn),inactive
17,CN1C2=CC=CC=CC2=[N+](C)C12C([N+](=O)[O-])=CC(=[N+]([O-])[O-])C=C2[N+](=O)[O-] (stereo not drawn),inactive
18,N#Cc1c(C(F)(F)F)cc(-c2cccs2)nc1SCC(=O)Nc1cccc(Cl)c1,inactive
19,CSc1nc(Sc2ccccc2Cl)c2ccccc2n1,inactive
20,Cc1cc(N/N=C/c2ccc([N+](=O)[O-])o2)nc2ccccc12,20.6 µM (active)
21,COc1cc(C(=O)NCC(=O)N2CCN(S(=O)(=O)c3cc(C)ccc3C)CC2)cc(OC)c1OC,inactive

row,Compound,Potency
1,Cc1ccc(Cn2nnc3c(=O)n(CC(=O)NCc4ccccc4)cnc32)cc1,inactive
2,Cc1cc(NC(=O)COC(=O)c2ccc(S(=O)(=O)N3CCCc4ccccc43)cc2)no1,inactive
3,COc1ccc(C(=O)/C=C/Nc2ccc([N+](=O)[O-])cc2C)c(OC)c1,11.6 µM (active)
4,O=C(O)Cc1sc(NC2CCCCC2)nc1-c1ccc(Cl)cc1,inactive
5,Cc1c(C(=O)N2CCOCC2)[nH]c2c1C(=O)CC(c1ccccc1Cl)C2 (stereo not drawn),inactive
6,COc1cccc(/C=N/NC(=O)c2[nH]nc3c2CCc2ccccc2-3)c1,inactive
7,O=[N+]([O-])c1cc(O)c2ncccc2c1,inactive
8,NNC(=O)c1oc2nc(-c3ccccc3)cc(-c3ccco3)c2c1N,20.6 µM (active)
9,Cc1ccc(/C=C/c2ccc(N(C)C)cc2)[n+](C)c1,14 µM (active)
10,COC(=O)CCS(=O)(=O)c1nc(-c2ccccc2)cc(C(F)(F)F)n1,inactive
11,CC(/C=N/NC(=O)c1cc(-c2ccc(C)s2)[nH]n1)=C\c1ccccc1,inactive
12,COc1ccc(NC(=O)c2c(Cl)n(C)c3ccccc23)cc1,inactive
13,c1ccc2[nH]c(NN=C3CCCCCC3)nc2c1,inactive
14,COc1ccc(/C=C2/CSC/C(=C/c3ccc(OC)c(OC)c3)C2=O)cc1OC,inactive
15,O=c1c2ccccc2sc2ccc(NCCCN3CCOCC3)cc12,18.4 µM (active)
16,O=C1c2ccccc2C(=O)c2cc(N3CCCCC3)ccc21,7.9 µM (active)
17,Cc1ccc2nc(NC(=O)CN(C)S(=O)(=O)c3cccc4nsnc34)sc2c1,inactive
18,CCOC(=O)c1[nH]c(C)c(C(=O)Nc2ccccc2F)c1C,inactive
19,COc1ccc(NC2=CC(=O)CC(c3ccccc3)C2)c(OC)c1 (stereo not drawn),inactive
20,COc1ccc(OCCCC(=O)N2CCN(S(=O)(=O)c3cccc(F)c3)CC2)cc1,inactive
21,Cc1ccccc1OCC(=O)N/N=C/c1ccc(N(C)C)cc1,inactive

row,Compound,Potency
1,COc1ccccc1/C=C/C=N/n1c(-c2ccc(C)cc2)n[nH]c1=S,inactive
2,COc1ccc(-c2nc3c4ccccc4ccn3c2Cc2ccsc2)cc1OC,inactive
3,CC(=O)Nc1sc(/C(C#N)=C\c2cccc(Cl)c2)nc1-c1ccc(C)cc1,8.2 µM (active)
4,NC(=O)CSc1nc2c(sc3ccccc32)c(=O)n1CCCC(=O)NCC1CCCO1 (stereo not drawn),inactive
5,Cc1c(C(=O)C(=O)N2CC=C(c3ccccc3)CC2)c2ccccc2n1C,inactive
6,CC(=O)N/N=C/c1cc(C(C)C)cc(/C=N/NC(C)=O)c1O,23.1 µM (active)
7,COc1cc(-c2noc(C)c2C#Cc2ccc(N)cc2)cc(OC)c1OC,inactive
8,CNCC(O)Cn1c2c(c3ccccc31)CCCC2 (stereo not drawn),inactive
9,COc1ccc(-n2nnnc2-c2cccc(OC)c2)cc1,inactive
10,CCOc1cc(C)nc(NCc2ccccc2)n1,inactive
11,CN1C/C(=C\c2ccc(N3CCOCC3)cc2)C(=O)/C(=C/c2ccc(N3CCOCC3)cc2)C1,18.4 µM (active)
12,NC(=O)c1ccc(NC(=O)C#Cc2ccccc2)cc1,inactive
13,COc1ccc(S(=O)(=O)N2N=C(C)Oc3ccccc3C2=O)cc1,inactive
14,O=C(N/N=C/c1c[nH]c2ccccc12)C1COc2ccccc2O1 (stereo not drawn),inactive
15,O=C1CC(c2cc(Br)ccc2F)c2cc3c(cc2N1)CCC3 (stereo not drawn),inactive
16,COc1cc(/C=C(\C#N)c2nc3ccccc3s2)ccc1OCC(=O)Nc1ccccc1,17.7 µM (active)
17,COc1ccc(/C=N/NC(=O)c2cc(OC)c(OC)c(OC)c2)cc1CN1CCc2cc(OC)c(OC)cc2C1C (stereo not drawn),inactive
18,CCCCn1c(N)c(N(CCC(C)C)C(=O)c2ccc([N+](=O)[O-])o2)c(=O)[nH]c1=O,inactive
19,O=c1[nH]c(NCc2ccco2)nnc1Cc1ccccc1Cl,inactive
20,N#C/C(=C\c1ccc(C(=O)O)cc1)c1nc2sc3c(c2c(=O)[nH]1)CCCC3,inactive
21,O=C1S/C(=C\c2ccc(N3CCOCC3)o2)C(=O)N1c1ccccc1,2.8 µM (active)
